# Bioassay records deposited in PubChem BioAssay by National Center for Advancing Translational Sciences (NCATS).
# In the library only some 7% were active in any assay of this set; here they are far more common.
# PLK1 PBD inh – PLK1 (human) polo-box domain binding inhibition | P53350 | Plk1 PBD binding of FITC phosphopeptide, fluorescence polarization | Potency, µM, without a hit: max response, negative = inhibition, usual class: inhibitors | hit rate 2.8% among 360,000 | AID 720504; also: potency is read from the fitted curve at half-maximal effect; series mostly up to about 57 µM; % is scaled to controls: 0 for no effect and ±100 for the full control effect; nearly all actives have a fitted effect of over 65% in size
# HP1b chromo inh – HP1-beta chromodomain-methylated histone interaction inhibition. Potency, µM (highest dose often 114 µM), inactives show at the highest dose activity change, negative = inhibition, usual class: inhibitors. AlphaScreen HP1-beta / biotin-H3K9me3 peptide binding. P83916. hit rate 0.56% among 390,000. AID 540317; also: potency is read from the fitted curve at half-maximal effect; nearly all actives have a fitted effect of over 70% in size
#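 AlphaScreen: HP1-beta (50 nM) preformed 30 min with biotin-H3(1-18)K9me3 peptide (50 nM) in PBS pH 7.4, 0.01% Tween-20. Compound added for 30 min at RT, then streptavidin donor/nickel chelate acceptor beads (10 ug/mL) for 30 min.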
# KAT2A inh – inhibitors of human GCN5L2 histone acetyltransferase | Q92830 | GCN5L2 HAT assay, ThioGlo1 CoA-SH fluorescence | Potency, µM (top dose mostly 58.9 µM), inactives show at the highest dose activity change, negative = inhibition, hits mostly inhibitors | hit rate 0.21% among 390,000 | AID 504327; also: potency is read from the fitted curve at half-maximal effect; % is scaled to controls: 0 for no effect and ±100 for the full control effect
#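 Compounds, pin-transferred from DMSO stocks, meet 20nM GCN5L2 for 15 min before the reaction begins with H3(1-25) peptide (75uM) and acetyl-CoA (70uM). Thiol-reactive ThioGlo1 reports CoA release over 20 min at room temperature.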
# BAZ2B inh – BAZ2B (human) inhibition. Q9UIF8. AlphaScreen BAZ2B-H3K14Ac peptide displacement. Potency, µM (highest dose often 114 µM), for the others: at the top dose activity change, negative = inhibition, most hits filed as inhibitors. hit rate 4.4% among 360,000; also: potency is read from the fitted curve at half-maximal effect; % is scaled to controls: 0 for no effect and ±100 for the full control effect; nearly all actives have a fitted effect of over 60% in size
# Target sequence (Q9UIF8 whole entry, looked up): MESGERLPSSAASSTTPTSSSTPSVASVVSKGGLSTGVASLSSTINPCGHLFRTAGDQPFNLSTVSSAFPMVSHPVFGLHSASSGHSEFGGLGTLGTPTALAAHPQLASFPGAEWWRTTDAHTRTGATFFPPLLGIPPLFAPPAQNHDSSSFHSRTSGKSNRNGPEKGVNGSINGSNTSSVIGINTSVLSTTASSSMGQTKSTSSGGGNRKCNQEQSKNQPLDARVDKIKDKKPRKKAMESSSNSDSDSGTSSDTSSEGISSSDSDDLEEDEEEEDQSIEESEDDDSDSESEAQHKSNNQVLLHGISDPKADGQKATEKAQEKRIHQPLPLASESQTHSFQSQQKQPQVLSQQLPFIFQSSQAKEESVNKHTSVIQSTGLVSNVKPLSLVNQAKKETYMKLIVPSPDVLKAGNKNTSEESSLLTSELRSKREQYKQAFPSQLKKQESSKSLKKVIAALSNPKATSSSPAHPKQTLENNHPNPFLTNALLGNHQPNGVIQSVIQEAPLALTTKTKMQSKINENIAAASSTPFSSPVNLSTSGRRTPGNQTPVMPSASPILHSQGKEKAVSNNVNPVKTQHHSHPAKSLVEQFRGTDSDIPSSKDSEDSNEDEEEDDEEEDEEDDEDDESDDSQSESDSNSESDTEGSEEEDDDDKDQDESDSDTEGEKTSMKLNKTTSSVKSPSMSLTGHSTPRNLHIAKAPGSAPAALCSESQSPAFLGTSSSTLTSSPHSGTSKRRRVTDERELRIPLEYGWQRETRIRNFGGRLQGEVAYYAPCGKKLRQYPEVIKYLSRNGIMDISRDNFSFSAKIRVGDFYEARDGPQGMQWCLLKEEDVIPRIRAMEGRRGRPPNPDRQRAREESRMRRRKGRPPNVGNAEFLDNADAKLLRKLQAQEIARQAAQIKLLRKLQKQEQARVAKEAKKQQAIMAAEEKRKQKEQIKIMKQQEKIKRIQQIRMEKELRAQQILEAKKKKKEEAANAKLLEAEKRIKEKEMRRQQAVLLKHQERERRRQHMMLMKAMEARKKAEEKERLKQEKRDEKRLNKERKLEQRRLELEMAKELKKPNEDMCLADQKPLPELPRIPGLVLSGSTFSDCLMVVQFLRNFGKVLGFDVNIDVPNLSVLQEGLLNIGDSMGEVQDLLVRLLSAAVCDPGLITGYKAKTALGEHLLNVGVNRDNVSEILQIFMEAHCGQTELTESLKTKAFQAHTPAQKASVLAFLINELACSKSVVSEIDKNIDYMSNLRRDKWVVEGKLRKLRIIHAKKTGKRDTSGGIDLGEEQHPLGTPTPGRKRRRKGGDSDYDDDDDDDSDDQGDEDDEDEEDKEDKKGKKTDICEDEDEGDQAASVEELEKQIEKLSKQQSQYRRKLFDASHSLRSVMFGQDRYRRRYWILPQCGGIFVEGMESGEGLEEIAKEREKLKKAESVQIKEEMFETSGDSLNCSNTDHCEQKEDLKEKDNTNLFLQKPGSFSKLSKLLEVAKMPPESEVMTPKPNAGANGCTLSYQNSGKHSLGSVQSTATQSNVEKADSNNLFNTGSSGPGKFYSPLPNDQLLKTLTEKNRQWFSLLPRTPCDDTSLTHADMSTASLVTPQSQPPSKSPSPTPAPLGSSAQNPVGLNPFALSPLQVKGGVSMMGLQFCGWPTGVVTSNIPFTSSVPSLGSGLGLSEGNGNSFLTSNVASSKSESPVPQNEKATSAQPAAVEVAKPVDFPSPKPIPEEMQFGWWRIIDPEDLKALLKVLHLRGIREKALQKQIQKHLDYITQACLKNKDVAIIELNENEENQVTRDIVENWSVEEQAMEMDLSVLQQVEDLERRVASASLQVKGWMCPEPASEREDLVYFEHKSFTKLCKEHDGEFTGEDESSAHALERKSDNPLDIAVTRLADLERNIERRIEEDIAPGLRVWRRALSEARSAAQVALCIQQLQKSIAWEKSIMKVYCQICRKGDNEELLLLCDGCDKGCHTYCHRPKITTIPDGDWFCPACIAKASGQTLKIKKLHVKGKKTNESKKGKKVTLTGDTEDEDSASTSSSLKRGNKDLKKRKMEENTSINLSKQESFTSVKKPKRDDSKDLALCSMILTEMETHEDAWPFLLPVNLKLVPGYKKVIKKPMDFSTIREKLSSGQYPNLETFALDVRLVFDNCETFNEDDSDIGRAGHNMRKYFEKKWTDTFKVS
#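 AlphaScreen displacement: compounds (up to 110uM) incubated 30 min at room temperature with a preformed 50 nM BAZ2B/50 nM biotinylated H3K14Ac peptide complex in PBS pH 7.4 with Tween-20. Donor and acceptor beads at 10 ug/mL final added, 20 min light-protected before reading.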
# PI5P4Ka inh – inhibitors of human PI5P4K alpha; PI5P4Kalpha enzyme, ADP-Glo luminescence, 60 min; active compounds read low; hit rate 1.2% among 330,000; P48426; AID 652105; max response, %; active = max response of -50% or lower; inconclusive = between -30% and -50%; inactive = -30% or higher; also: value at the top dose of about 77 µM; % is scaled to controls: 0 for no effect and ±100 for the full control effect
#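 PI5P4Kalpha ADP-Glo assay; 5 microM ATP final; 60 min RT reaction; HEPES pH 7.4/EGTA/CHAPS, 5% DMSO; controls lacking substrate or enzyme; luminescent end-point.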
# JMJD2A Tudor inh – blocks the human JMJD2A Tudor domain; O75164; AlphaScreen JMJD2A-Tudor / H3K4me3 peptide binding; Potency, µM (top dose mostly 114 µM), without a hit: top-dose activity change, negative = inhibition, usual class: inhibitors; hit rate 4.4% among 390,000; also: potency is read from the fitted curve at half-maximal effect; % is scaled to controls: 0 for no effect and ±100 for the full control effect; nearly all actives have a fitted effect of over 50% in size
# * hit, by the source's call; ? = inconclusive; . = no result given; [ ] = remark or other dose. Unless noted, calls follow the shape of the dose curve; as a rule, active = well fitted curve in the direction sought with a large enough effect; inconclusive = small, poorly fitted or top-dose-only effect, or another doubt; inactive = no such curve, though single readings can be large; an effect the other way counts as inactive or inconclusive.
SMILES,PLK1 PBD inh,HP1b chromo inh,KAT2A inh,BAZ2B inh,PI5P4Ka inh,JMJD2A Tudor inh
NC(=O)c1ccccc1OC1CCC1,-8%,24%,-4%,-11%,9,-13%
COc1ccc(NC(=O)CSc2nccn2-c2cccc(OC)c2)cc1,-5%,-19%,-3%,?,-4,?
CCC(NC(=O)CCC(=O)N1CCN(S(=O)(=O)c2ccc(C)cc2)CC1)c1ccc(C)cc1 (stereo unspecified),-10%,23%,-2%,-1%,-4,-9%
COCCN1C(=O)COc2ccccc2C1C(=O)NC(C)(C)C (stereo unspecified),-5%,.,.,.,3,.
NC(=O)c1ccc(-n2nnnc2SCC(=O)Nc2ccc(N3CCOCC3)c(Cl)c2)cc1,24µM*,-2%,-2%,-2%,-29,2%[11.4 µM]
Cc1ccsc1C(=O)N1CCCC(CCC(=O)NCc2ccc(F)c(F)c2)C1 (stereo unspecified),-3%,2%,-18%,8%,0,-13%
O=C(/C=C/c1ccco1)NCCc1ccc(F)cc1,-29%,?,-9%,79µM*,?,-36%
O=C(Nc1c(C(=O)N2CCN(c3ccccc3)CC2)oc2ccccc12)c1ccc(Br)o1,.,32%,-7%,-28%,.,-21%
CC(C)Oc1ccc(C(=O)NCC(c2ccc(N(C)C)cc2)N2CCc3ccccc32)cc1 (stereo unspecified),.,?,-21%,16µM*,.,7.1µM*
Cc1ccc(C(=O)c2cn(Cc3ccc(Cl)cc3)c3nc(C)ccc3c2=O)cc1,.,60%,0%,2%,.,?
COc1ccc([N+](=O)[O-])cc1N1C(=O)c2cccc3cccc(c23)C1=O,5%,17%,-3%,-23%,-10,-4%
Cc1c(-n2c(=S)[nH]c3ccccc3c2=O)c(=O)n(-c2ccccc2)n1C,-14%,19%,-2%,-5%,2,20µM*
O=C(O)CN1C(=O)S/C(=C\c2cccnc2)C1=O,-12%,6%[57 µM],-1%,50µM*,0,-18%
COc1cccc(CN2CC(C(=O)NCCOc3cccnc3)CCC2=O)c1 (stereo unspecified),17µM*,29%,0%,-4%,2,-32%
CCC1CCCCN1S(=O)(=O)c1ccc(N2CCCCS2(=O)=O)cc1 (stereo unspecified),.,13%,5%,-10%,.,-8%
Cc1cc(Cc2cc(C)c(N)cc2C)c(C)cc1N,-12%,-1%,-8%,35µM*,3,-28%
Cc1nc2c(cc1C(=O)N/N=C/c1ccc(O)c(O)c1)c(=O)n(C)c(=O)n2C,-7%,-17%,-13%,-25%,-24,35µM*
CN1C(=O)/C(=C/c2cc(N=Nc3ccccc3)ccc2O)SC1=S,?,?,-1%,2.2µM*,.,5µM*
COc1ccc(N2CCN(C(=O)c3ccc4[nH]c(C)c(C)c4c3)CC2)cc1,7%,31%,-1%,40µM*,5,-5%
CCOc1ccc(-n2c(COc3ccc(C)cc3)nnc2SCC(N)=O)cc1,4%,1%,-1%,-32%,.,-17%
COCCN1C(=O)c2oc3ccccc3c(=O)c2C1c1ccc(OC)c(OC)c1 (stereo unspecified),-4%,?,2%,-4%,?,56µM*
COCc1cc(=O)[nH]c(/N=C(\N)Nc2c(F)cccc2F)n1,-12%,14%,-4%,-3%,1,-7%
CCOc1cccc(C=NNc2ccc(S(=O)(=O)Nc3ccccc3C(=O)O)cc2[N+](=O)[O-])c1O,?,?,-30%,.,?,?
COc1ccc(CNC(=O)Cn2c(=O)c3cccn3c3ccccc32)cc1,.,17%,-8%,-15%,.,-20%
CCc1nc(SCc2cc(=O)c3cc(F)ccc3[nH]2)n[nH]1,.,17%[57 µM],-6%,10%,.,-13%
SMILES,PLK1 PBD inh,HP1b chromo inh,KAT2A inh,BAZ2B inh,PI5P4Ka inh,JMJD2A Tudor inh
CNC(=O)OCN1C(=O)C2CC=CCC2C1=O (stereo unspecified),-3%,35%,.,.,0,-3%
CN(C)S(=O)(=O)c1ccc(C(=O)Nc2nnc(-c3cccs3)o2)cc1,?,66%,-7%,?,-8,79µM*
CC(=O)c1cccc(OCC(=O)N(C)CC(=O)NCc2ccco2)c1,?,?,-18%,.,-20,22µM*
O=C(Nc1ccc(Cc2ccc(NC(=O)C3CC3)cc2)cc1)C1CC1,27µM*,16%,-2%,.,-7,-24%
CCCCn1c(-c2cc(Cl)ccc2OC)n[nH]c1=S,-20%,-15%,.,-5%,.,13µM*
CCN1/C(=C/c2cccc[n+]2C)Sc2ccc(OC)cc21,-12%,-3%,-3%,-34%,3,18µM*
CC(CNC(=O)c1ccc(C#N)cc1)NC(=O)c1ccc(C#N)cc1 (stereo unspecified),-8%,7%,-18%,2%,-8,-8%
CN(C)/C=C/C(=O)c1ccc(OCCN(C)c2ccccn2)cc1,-6%,4%,-7%,?,-24,?
CCOc1cc(-c2cc(-c3ccc(C)cc3)nc(N)c2C#N)ccc1O,3%,29%,-10%,-12%,.,-13%
CCCOC(=O)c1c(NC(=O)C2CCCO2)sc(C(=O)OC)c1C (stereo unspecified),9.5µM*,?,-22%,-6%,-22,?
Cc1cc(N=CC2=C(O)CC(C)(C)CC2=O)no1,-4%,31%,-3%,.,3,79µM*
O=C(Nc1nnc(-c2ccc(Cl)cc2)o1)C1=COCCO1,-4%,28%,-1%,50µM*,6,?
COC(=O)c1cc(=O)n2c(sc3ccccc32)c1C#N,-8%,3%,4%,-1%,-4,-9%
O=c1onc(-c2ccccc2Cl)n1-c1ccccc1Cl,4%,20%,.,.,10,5%
CC(C)COC(=O)N1CCCCC1c1cc(C(=O)NCc2ccccc2)no1 (stereo unspecified),-3%,.,.,.,-3,.
CCN(CC)c1ccc(NC(=O)c2ccccn2)cc1S(=O)(=O)Nc1ccccc1OC,6.7µM*,?,-11%,?,?,56µM*
O=c1c2cc(F)ccc2[nH]c(=S)n1CCCN1CCOCC1,-4%,26%,-2%,-10%,.,-30%
Cc1ccccc1N(CC(=O)N1CCc2ccccc2C1)S(C)(=O)=O,2%,39%,-11%,9%,1,-2%
Cn1c(/N=C/c2c(O)ccc3ccccc23)nc2ccccc21,1.3µM*,?,-7%,56µM*,.,40µM*
